Experiments:
Type in all cases: functional
[1] = target: Solute carrier family 2, facilitated glucose transporter member 1 (Homo sapiens) (UniProt P11166); assay: ST_JUDE_LEISH: Cytotoxicity at 2uM final concentration against transgenic Leishmania Mexicana promastigotes LmGLUT1 that are glucose transport deficient and complemented with the human glucose transporter GLUT1. Activity is measured by DNA content using SYBR green in vitro
[2] = target: Hexose transporter 1 (Plasmodium falciparum) (UniProt O97467); assay: ST_JUDE_LEISH: Cytotoxicity at 2uM final concentration against transgenic Leishmania Mexicana promastigotes LmPfHT that are glucose transport deficient and complemented with the Plasmodium falciparum hexose transporter. Activity is measured by DNA content using SYBR green in vitro
[3] = target: Glucose transporter (Leishmania mexicana) (UniProt O61059); assay: ST_JUDE_LEISH: Cytotoxicity at 2uM final concentration against transgenic Leishmania Mexicana promastigotes LmGT2 that are glucose transport deficient and complemented with the L. Mexicana glucose transporter 2. Activity is measured by DNA content using SYBR green in vitro

Solute carrier family 2, facilitated glucose transporter member 1 (Homo sapiens), sequence (P11166 whole entry): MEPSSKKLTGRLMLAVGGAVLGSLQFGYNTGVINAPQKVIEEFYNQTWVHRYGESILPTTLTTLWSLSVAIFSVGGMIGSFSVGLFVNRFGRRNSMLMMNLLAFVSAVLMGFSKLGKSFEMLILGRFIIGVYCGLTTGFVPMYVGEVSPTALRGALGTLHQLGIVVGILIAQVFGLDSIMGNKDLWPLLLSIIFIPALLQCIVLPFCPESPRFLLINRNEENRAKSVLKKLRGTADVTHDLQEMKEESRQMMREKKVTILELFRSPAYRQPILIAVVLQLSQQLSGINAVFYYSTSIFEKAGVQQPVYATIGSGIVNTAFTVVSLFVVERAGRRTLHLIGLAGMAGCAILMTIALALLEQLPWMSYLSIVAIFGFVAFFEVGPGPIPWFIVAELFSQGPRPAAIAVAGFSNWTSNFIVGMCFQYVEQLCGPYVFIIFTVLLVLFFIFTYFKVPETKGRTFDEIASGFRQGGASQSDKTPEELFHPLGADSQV

SMILES	inhibition [1] [%]	inhibition [2] [%]	inhibition [3] [%]
Cc1ccccc1C1CCN(C2CCC(NC(=O)/C=C/c3cccc(F)c3F)CC2)CC1 (centres undefined)	5.69	4.6	6.25
O=C(Nc1nc2cc(S(=O)(=O)NCc3ccc(Cl)c(Cl)c3)ccc2n1CCCN1CCCC1)c1ccc(Cl)cc1	1.48	1.6	3.04
COc1ccc2nccc([C@@H](O)CN3CCC(NCCOc4c(C)cccc4F)CC3)c2c1	5.89	3.49	4.05
CCN(CC)CCCC(C)Nc1ccnc2cc(Cl)ccc12 (centres undefined)	1.44	1.5	1.51
Cc1cc(=NN=Cc2ccccc2F)c2ccccc2[nH]1	1.11	4.77	1.44
CCN(CC)c1cc(C)c2cc(NC(=O)c3cc(=O)c4ccccc4o3)ccc2n1	6.32	6.88	1.71
c1ccc2c(NCCOCCNc3c4ccccc4nc4ccccc34)c3ccccc3nc2c1	1.61	2.67	3.48
O=C(/C=C/c1ccc(Cl)c(Cl)c1)N1CCC(CCN2CCC(c3c[nH]c4ccncc34)CC2)CC1	3.03	4.39	6.65
Cc1ccccc1Nc1nc(NCCCO)c2ccccc2n1	13.6	12.5	8.48
Cc1cc(Nc2cccc(C#N)c2)nc(Nc2ccccc2C)n1	77.7	91.1	52.3
CN(C)CCNC(=O)N1CCCN(c2ncnc3cc(-c4ccccc4)sc23)CC1	8.06	5.39	6.1
COc1ccccc1CNC(=O)C(=O)Nc1c(-c2ccccc2)[nH]c2ccccc12	-3.25	-4.12	-1.57
COc1cc2c(cc1OCCN1CCC(N3CCCC3)CC1)N(C(=O)/C=C/c1ccccc1Cl)CC2	1.15	2.02	2.99

From ChEMBL document CHEMBL3433997, “St. Jude Leishmania screening dataset” (2016)
